# Laboratory results published in PubChem BioAssay (NCI).
# Compounds without any hit were thinned out: in the full panel of roughly 79,000, 15% have a hit. A number with no mark means an inactive call. Activity calls are given as the source filed them. Rule as the data show it: active = growth inhibition above about 70%; inactive = the rest.
# Assays:
# [1] = NCI Yeast Anticancer Drug Screen. Data for the rad50 strain (AID 155);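 also: 0% = growth of vehicle-only cultures of the same strain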; conditions: S. cerevisiae rad50 strain growth inhibition; at 50.0 µM; hits give high values
# Method in brief: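 Vehicle-treated cultures provide the reference for the growth inhibition reported for compound-exposed, repair-deficient yeast.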
# [2] = NCI Yeast Anticancer Drug Screen. Data for the mec2-1 strain (AID 157); conditions: S. cerevisiae mec2-1 strain, at 50.0 µM, hits give high values
# Method in brief: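 Readout is yeast growth inhibition, normalised to vehicle-treated controls, in the mec2-1 strain exposed to compound.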
# [3] = NCI Yeast Anticancer Drug Screen. Data for the sgs1 mgt1 strain (AID 161);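 also: 0% = growth of cultures given vehicle only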; conditions: S. cerevisiae sgs1 mgt1 strain, at 50.0 µM, hits give high values
# Method in brief: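 Percent growth inhibition was derived by comparing compound-exposed mutant yeast with vehicle-exposed cultures. The strain carries alterations in DNA damage repair.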
# [4] = NCI Yeast Anticancer Drug Screen. Data for the cln2 rad14 strain (AID 165);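 also: 0% = growth equal to vehicle treated cultures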; conditions: S. cerevisiae cln2 rad14 strain, at 50.0 µM, hits give high values
# Method in brief: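 Relative to vehicle controls, growth inhibition of compound-treated cln2 rad14 yeast was recorded.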
# [5] = NCI Yeast Anticancer Drug Screen. Data for the bub3 strain (AID 167); conditions: S. cerevisiae bub3 mutant strain, at 50.0 µM, hits give high values
# Method in brief: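 Mutant yeast screening strain plus compound; vehicle-treated cultures serve as the 0% inhibition reference.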
# [6] = NCI Yeast Anticancer Drug Screen. Data for the mlh1 rad18 strain (AID 175); conditions: S. cerevisiae mlh1 rad18 strain growth inhibition; at 50.0 µM; hits give high values
# Method in brief: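 Test agents were incubated with a yeast strain of defined genotype (DNA damage repair defect). Inhibition of growth was derived by comparison with vehicle-exposed cultures.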
SMILES,growth inhibition [1],growth inhibition [2],growth inhibition [3],growth inhibition [4],growth inhibition [5],growth inhibition [6]
CC(C)(C)OC(=O)NC(CC(N)=O)C(=O)O (centres undefined),23.1%,-6%,8.9%,-33.5%,-6.45%,10.7%
CCCCCCn1c(=O)cc2n(c1=O)CCC2,30%,11.3%,22.1%,11.1%,3.5%,-3.4%
CC(=O)C1=CCC2[C@H]3CC=C4C[C@H](O)CC[C@@]4(C)C3CC[C@@]12C (some centres undefined),21.2%,55.2%,49.8%,17.9%,58.6%,37.7%
CC(=O)Oc1cc2c(cc1OC(C)=O)C(=O)c1cc3c(cc1C2=O)OCO3,-31.7%,-10.9%,-1.3%,-17.2%,-6.5%,-12%
Nc1[nH]c(=S)[nH]c(=O)c1N=Cc1ccc2c(c1)OCO2,13.2%,10%,61.4%,12.7%,16.2%,9.7%
CNC(=O)OCc1c(COC(=O)NC)c(-c2ccc(S(=O)(=O)c3ccccc3)cc2)n(C)c1C,-5.85%,-3.85%,-1.95%,-2.7%,-16.4%,-42.6%
Cc1cc2c(cc1C)OC(=O)CC2,14.3%,6.15%,-1.2%,-11.9%,7.45%,3.65%
c1cncc([O][Ge]([O]c2cccnc2)([O]c2cccnc2)[O]c2cccnc2)c1,8.6%,15.8%,31%,24.1%,3%,35.8%
CSc1c(C#N)c(N)n2c1C(=O)N(c1ccccc1)C2=S,-52.7%,25.6%,-26.9%,20.1%,26.1%,-4.8%
CCOC(=O)C1Sc2c(c(=O)n(C)c3ccccc23)C1=O (centres undefined),34.1%,36.6%,34.1%,40.7%,-8.45%,41.2%
NC(=O)C1=C(O)C(=O)NC1=O,1.6%,1.55%,8.9%,-29.8%,7.05%,-5.1%
c1ccc2c(c1)OCCOCCOc1ccccc1OCCO2,-3.6%,0.4%,0.95%,17.8%,-6.5%,-3.65%
COc1ccc(Cc2ccccc2)cc1,-2%,-13.2%,17.4%,7.8%,-4.55%,6.65%
O=C(/C=C/c1ccccc1O)c1ccccc1,-22.8%,-15.7%,3.2%,1.9%,-5.2%,-24.6%
CC(C)CC(Nc1ccc2ccccc2c1)C(N)=O (centres undefined),-6.9%,-44.4%,10.2%,8.65%,10.8%,-3.4%
CC(=O)NNc1nc(C)c(C(=O)NNC(=O)C(=O)Nc2c(Cl)cc([N+](=O)[O-])cc2Cl)s1,41.2%,22.9%,45.7%,29%,42.7%,18.9%
CCC/C=N/NS(=O)(=O)c1ccc(C)cc1,32.1%,15.7%,30.8%,11.8%,-29.9%,12.6%
Cc1ccc(S(=O)(=O)Oc2cc(-c3ccccc3)nc3ccccc23)cc1,5.35%,-7.25%,2.95%,11.7%,27.6%,9.85%
O=CC(O)CO (centres undefined),10.4%,9.5%,11.9%,3.95%,8.65%,-5.2%
O=C(O)CNc1cc(-c2ccccc2)nc(NCC(=O)O)n1,-53.7%,-12.3%,4.45%,17.8%,-29.1%,25.4%

SMILES,growth inhibition [1],growth inhibition [2],growth inhibition [3],growth inhibition [4],growth inhibition [5],growth inhibition [6]
O=C(CNc1ccc2c(=S)c3ccccc3[nH]c2c1)Nc1ccccc1-c1ccccc1NC(=O)CNc1ccc2c(=S)c3ccccc3[nH]c2c1,88.6% (active),92.5% (active),92.1% (active),90.8% (active),90.7% (active),85.9% (active)
CC(C)S(=O)(=O)c1s[nH]c(=O)c1-c1ccccc1,-14.9%,-0.1%,12.2%,5.75%,-4.15%,-1.2%
Cn1ncc2[nH]c(=O)n(OS(=O)(=O)c3ccccc3)c(=O)c21,17.3%,-16.9%,-15.5%,4.3%,0.9%,5%
CC(/C=C/C=C(\C)C(=O)O)=C\C=C\C=C(C)\C=C\C=C(/C)C(=O)O,-0.8%,-21%,3.7%,6.6%,-9.05%,17.9%
CC1(C)OC(=O)C(=Cc2cccc3ccc4ccccc4c23)C(=O)O1,31.9%,18.3%,8.9%,-17.1%,40.7%,40.6%
O=c1ccnc2ccc3n[nH][nH]c3c12,-18.4%,-20.2%,-7.65%,3.55%,-14.2%,1.1%
Nc1nc2ccc3ccccc3c2c(=O)[nH]1,-4.35%,2.35%,-1.55%,-10.1%,-15.6%,12.7%
Cc1ccccc1NC(=O)c1ccccc1Cl,-19.3%,-18.6%,-6.9%,-31.8%,-19.1%,-25.6%
C=C(C)C#CC(O)(C(=O)OC1CCN(C)CC1)C(C)C (centres undefined),-7.95%,-14%,-21.1%,7.2%,20.9%,-22.1%
N#Cc1ccc(N=NN2CCOC2)cc1,20.6%,11.4%,-0.7%,7.7%,23%,44.9%
C=CC1=C(C)C2=NC1=CC1=NC(=CC3=C(C)C4=C(O)C(C(=O)OC)C(=C5NC(=C2)C(C)C5CCC(=O)OC)C4=N3)C(CC)=C1C (centres undefined),10.1%,11.3%,-48.8%,7.95%,4.95%,-12.5%
CCCCCCCc1ccc(N=Cc2ccc(OCCC)cc2)cc1,98.8% (active),99.3% (active),98.9% (active),99% (active),97.7% (active),99.2% (active)
Cc1ccc(C2SC(N)=Nc3c2c(C)nn3C(=O)c2ccncc2)cc1 (centres undefined),-27.6%,-33.2%,-20%,-21.7%,-28%,-23.6%
CCCCCCC(O)CC[C@H]1CCC[C@@H](C)N1 (some centres undefined),46%,26.3%,39.5%,38.9%,45.5%,38.5%
O=C(O)/C=C(\CC(=O)O)C(=O)O,12.8%,11.9%,-21.9%,8.15%,-21.1%,1.15%
O=C(O)C(O)C(O)C(O)C(O)C(O)CO.[NH-]C1CCCCC1[NH-].[Pt+2] (centres undefined),-18.3%,4.4%,-30.4%,7.4%,6.15%,-49.5%
CCOC(=O)C1C(C)C2(C#N)C(=N)OC1(C)C2(C#N)C#N (centres undefined),21.5%,19.1%,-6.6%,1.5%,-22.4%,-12.9%
CSc1nc2ncnc(NCc3ccc(Cl)cc3)c2[nH]1,-11%,-4.35%,-4.1%,-43.3%,-7.45%,-35.7%
CCO/C(O)=C(/C#N)C(=O)NC1=NCCCCC1,6.15%,8.25%,4.75%,-43%,4.65%,16.4%
